Here are results for 91 molecules from PubChem BioAssay AID504621 (Broad Institute, 2011).

Molecules are shown by their SMILES. Where “and” joins values, the source holds several entries; their conditions need not be identical. Identical values can stand only once. In all, about 310,000 compounds went through this assay and about 970 (0.31%) were called active.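 How the source made its calls: active means every replicate shows inhibition above about 80%, whatever the replicate mean (limit read from the data); inconclusive means mean inhibition reaches the set limit but some replicate falls short; inactive means the rest.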 The full list was thinned out, with actives kept by preference.

The experiment is described as follows: growth inhibition of PfHsp90-expressing yeast, primary screen, antimalarial PfHsp90 inhibitor project, S. cerevisiae, BacTiter-Glo luminescence, single point, set 2 (AID 504621).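 Further: yeast relying on Plasmodium falciparum Hsp90 in place of its own; 0% = DMSO neutral controls and 100% = 20 µM radicicol positive controls.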 To be noted: BacTiter-Glo ATP, 48 h, at 9.4 µM, hits give high values, yeast lacking PDR1 and PDR3 efflux regulators.
As usually defined, the inhibition is the relative decrease from the control value, in per cent. Take `C#CCOCCOCCOCCNc1nc(N2CCOCC2)nc(N2CCN(C(=O)[C@H](Cc3ccc(O)cc3)n3cc(CCO)nn3)CC2)n1`: the inhibition is 2.07% (inactive). In the case of `Nc1ccc2c(c1)C(O)c1ccc(Cl)cc1-2` (stereo unspecified), the inhibition is -1.88% (inactive). As for `COc1ccc(Nc2ccc3ccccc3c2)cc1`, the figure is -39% (inactive). For `O=C(c1ccc(-c2ccccc2)cc1)C1CCCN(C(=O)c2cncs2)C1` (stereo unspecified), the inhibition is 90.2% (active). Regarding `COc1cc(/C=C/c2ccc(/C=C/c3cc(OC)c(OC)c(OC)c3)cc2)cc(OC)c1OC`, the inhibition was -3.68% (inactive). Next, `CC(C)C[C@H]1CN([C@@H](CC(C)C)CN2CCC[C@@H]2CN2C(=O)C(=O)NC[C@@H]2Cc2ccccc2)C(=O)C(=O)N1CCc1ccccc1`: 1.81% (inactive).

With `c1ccc(NCc2cccc3ccccc23)nc1`, the inhibition was 3.43% (inactive). Next, `COc1ccc2c(c1)c(=Cc1ccc(N(C)C)cc1)c1cc(-c3ccccc3)[n+](C)n12`: 114% (active); `COc1ccc(S(=O)(=O)NC(C)C(=O)Nc2cccc([N+](=O)[O-])c2)cc1` (stereo unspecified): 4.61% (inactive).

In the case of `FC(F)(F)c1ccc(-c2cccc3c2C2CC3CCN2Cc2ccccc2)cc1` (stereo unspecified), the inhibition was 6.57% (inactive).

On to `CCN1/C(=C\c2ccc3ccccc3[n+]2CC)Sc2cc(C)ccc21`, for which the inhibition is 87.5% (active).

With `CN(CCc1ccccc1)C(=O)c1cccc(NC(=O)Cc2cccc(NC(=O)C3CCCN(C(=O)CCc4ccccc4)C3)c2)c1` (stereo unspecified), the inhibition was -1.39% (inactive).

For the molecule `Oc1cccc(/C=N/Nc2ccc(Cl)nn2)c1O`, the inhibition is 1.34% (inactive).

Turning to `CCOC(=O)CCC(NC(=O)c1ccc(CNc2nc3cc(C(F)(F)F)ccc3nc2C(=O)OCC)cc1)C(=O)OCC` (stereo unspecified), the inhibition is -2.78% (inactive). As for `CC(CN1CCOCC1)OC(=O)c1ccc(Cl)cc1Cl` (stereo unspecified), the figure is -17.2% (inactive). Next, `O=C(Nc1ccccc1Cl)O/N=C(/c1ccccc1)c1ccccn1`: 9.66% (inactive); `Oc1ccccc1C1=NN(c2ccccc2)C(c2ccccc2)C1` (stereo unspecified): 106% (active); `O=[N+]([O-])c1ccc(NS(=O)(=O)c2ccccc2)c(Cl)c1`: -12% (inactive). With `Cc1ccc2c(O)c(Cc3ccccc3)c(=O)[nH]c2n1`, the inhibition is -3.48% (inactive).

Consider `NC(=O)C1CCN(C(=O)c2cc(S(=O)(=O)N3CCN(c4ccccc4)CC3)ccc2Cl)CC1`, for which the inhibition is -2.95% (inactive). Take `COc1ccc(CNCCCNCc2ccc(OC)c(OC)c2)cc1OC`: the inhibition was -32.5% (inactive). As for `Cc1nn(-c2ncccn2)c2c1C(=O)CC(C)(C)C2Br` (stereo unspecified), the figure is -6.87% (inactive); as for `O=C(Cn1c[n+](CC(=O)c2ccc([N+](=O)[O-])cc2)cn1)c1ccc([N+](=O)[O-])cc1`, -20.5% (inactive) and -1.84% (inactive). Next, `CN(O)C(=S)c1ccccc1`: 104% (active); `CCOC(=O)[C@H]1[C@H]2COc3ccc(Br)cc3[C@@H]2N2C(=O)CN(C)C(=O)[C@@]12C`: 3.33% (inactive); `COc1cccc(C=CC(=O)C=CC=Cc2ccccc2)c1`: 16.4% (inactive).

In the case of `CCCCNC(=O)C(C)N(CCN(C)C)C(=O)CCCCCN1C(=O)NC(c2ccc(Cl)cc2)C(C(=O)OCc2ccccc2)=C1C` (stereo unspecified), the inhibition was -0.725% (inactive). Next, `CSc1ncc(Cl)c(C(=O)Nc2cc(C)ccc2C)n1`: 7.23% (inactive). As for `O=C(CCC(=O)OCc1ccc(Cl)cc1)Nc1ccccc1`, the figure is -21.6% (inactive); as for `CCc1ccc(C(=O)C(C)OC(=O)CN2C(=O)NC3(CCCC3)C2=O)cc1` (stereo unspecified), -1.32% (inactive). As for `CSCCC(NC(=O)COc1ccccc1)C(=O)N1CCN(c2cccc(C(F)(F)F)c2)CC1` (stereo unspecified), the figure is 46.4% (inactive); as for `COC(=O)/C=C\C(=O)Nc1cccc([N+](=O)[O-])c1`, 106% (active); as for `CCOC(=O)c1ccc(N2C(=O)CC(N3CCN(C(=O)c4ccccc4)CC3)C2=O)cc1` (stereo unspecified), 18.7% (inactive).

As for `CC(=O)Oc1ccc(OC(C)=O)c2c1C1C=CC2CC1`, the inhibition was -4.99% (inactive). Next, `O=C(O)CC1=C(Nc2ccccc2)C(=O)N(c2ccccc2)C1c1ccc(Cl)cc1` (stereo unspecified): -10.5% (inactive). As for `Cc1cc([N+](=O)[O-])ccc1NS(=O)(=O)c1ccccc1`, the figure is -35.7% (inactive); as for `CCN(C(=O)C1CCCN(c2nc(-c3ccc(OC)cc3)no2)C1)c1ccc(OC)cc1` (stereo unspecified), 103% (active); as for `O=C(Nc1ccc(S(=O)(=O)N2CCOCC2)cc1)C1CCN(S(=O)(=O)c2ccc(Cl)cc2)CC1`, -11.4% (inactive).

Take `Oc1ccccc1/C=N/n1c(-c2cccs2)n[nH]c1=S`: the inhibition is -9.75% (inactive). Next, `O=S1(=O)CCOC[C@H](Cc2ccccc2)N1Cc1ccccc1Br`: 10.2% (inactive); `COc1ccc(C(C[N+](=O)[O-])n2nc(C)cc2C)cc1` (stereo unspecified): 104% (active); `Cc1c[n+]([O-])ccc1[N+](=O)[O-]`: 4.7% (inactive).

Regarding `CCCCN(C(=O)CSCc1ccc(C)cc1)c1c(N)n(Cc2ccccc2)c(=O)[nH]c1=O`, the inhibition was -17.2% (inactive). As for `O=C(Nc1ccc2ccccc2c1[N+](=O)[O-])c1ccccc1`, the figure is -14.2% (inactive). Next, `O=C(Nc1ccccc1)Oc1cccc2cccnc12`: 104% (active); `CC(C)(C)OC(=O)N(Cc1ccccc1)Cc1ccc(OCc2cccc(NC(=O)c3ccccc3)c2)cc1`: 25% (inactive). Consider `CCOc1ccc(C(C)C)cc1S(=O)(=O)n1nc(C)cc1C`, for which the inhibition was 11.4% (inactive). On to `CCOC(=O)c1ccc(N2C(=O)CC(N3CC(C)OC(C)C3)C2=O)cc1` (stereo unspecified), for which the inhibition is 11.2% (inactive). As for `CCCN(CCC)S(=O)(=O)c1cc2c(cc1Br)CCN2C(=O)CC`, the figure is -17.7% (inactive); as for `O=C(Nc1ccn(CCCNCc2ccc3[nH]ccc3c2)c(=O)n1)OCc1ccccc1`, -7.16% (inactive); as for `COc1ccc(C(CNC(=O)c2cccc(S(=O)(=O)Nc3ccc(Br)cc3)c2)N(C)C)cc1` (stereo unspecified), 3.14% (inactive). Consider `Oc1ccc(N=Nc2nccs2)c(O)c1`, for which the inhibition is 4.56% (inactive). As for `CC(C)(C)c1cc(C(=O)N/N=C/c2ccc([N+](=O)[O-])s2)n[nH]1`, the figure is -5.37% (inactive); as for `CN(C)C(=S)N=c1ssc(=S)n1Cc1ccco1`, -41.1% (inactive).

Take `Oc1ccc(-c2nc3ccccc3nc2-c2ccc(O)cc2O)c(O)c1`: the inhibition is 6.66% (inactive). As for `O=C(CN1C(=O)NC2(CCCCCCC2)C1=O)NCc1ccc(F)cc1`, the figure is 12.2% (inactive); as for `CCS(=O)(=O)Nc1cccc(-c2cc(-c3ccccc3)c3cc(C)ccc3n2)c1`, 102% (active). As to `COc1ccc(C(=O)/C=C/c2ccc(-c3ccccc3)cc2)cc1CSCC(=O)O`, the inhibition is 105% (active).

As for `CC(=O)Oc1ccc2c(c1)C(=O)c1ccccc1C2=O`, the inhibition was 6.15% (inactive). As for `O=C(CC(n1cncn1)C(Cl)(Cl)Cl)c1ccc([N+](=O)[O-])cc1` (stereo unspecified), the figure is 123% (active); as for `Fc1ccccc1COc1cccc2cccnc12`, 5.74% (inactive); as for `COc1ccc(Cl)cc1C=CC=Nc1ccc(S(N)(=O)=O)cc1`, 4.35% (inactive). Next, `O=[N+]([O-])c1ccc(C=Nc2ccc(Cl)cc2Cl)s1`: 110% (active); `COc1cccc(CNC(=O)CCCC(=O)Nc2cccc([N+](=O)[O-])c2)c1`: -1.23% (inactive). As for `CSc1nnc(NC(=O)c2nc(S(=O)(=O)Cc3ccc(C)cc3)ncc2Cl)s1`, the figure is 11.8% (inactive); as for `Cc1[nH]n(-c2ccc([N+](=O)[O-])cc2)c(=O)c1C=NCCN1CCN(C(=O)c2ccccc2F)CC1`, 86.9% (active). For `Cc1ccc2nc(Nc3ccccc3)cc(C)c2c1`, the inhibition was -1.32% (inactive). Consider `COc1cc(/C=N/O)cc(Br)c1OCc1cccc(Cl)c1`, for which the inhibition was 121% (active).

Turning to `O=C(NNC(=O)c1ccccc1O)c1ccccc1O`, the inhibition is -9.27% (inactive).

Consider `O=C(NNc1nc(N2CCCC2)nc(N2CCCC2)n1)c1ccccc1`, for which the inhibition is 16.9% (inactive).

For `CCOC(=O)c1ccc(N2C(=O)CC(N3CCC(C(=O)OCC)CC3)C2=O)cc1` (stereo unspecified), the inhibition was 94.1% (active). Next, `CCN1C[C@@H]2[C@@H]3C(=O)N(C)C(=O)[C@@H]3[C@](C)(C1=O)N2C(=O)c1ccccc1`: -20.8% (inactive). Next, `COc1ccc(C(=O)N(C)Cc2ccc(OC)c(OC)c2OC)cc1S(=O)(=O)N1CCOCC1`: 5.5% (inactive); `O=C(Cc1ccccc1)NC(=S)Nc1ccc(N2CCCCC2)cc1`: -35.9% (inactive). In the case of `Cc1cccnc1NC(=O)c1cccc(S(=O)(=O)N2CCN(c3ccc(F)cc3)CC2)c1`, the inhibition was -4.19% (inactive). For the molecule `CCN(CC)S(=O)(=O)c1ccc(N2CCCC2)c(NC(=O)c2ccc([N+](=O)[O-])o2)c1`, the inhibition is 7.78% (inactive). Next, `COc1cccc2oc(CCc3ccccc3)cc(=O)c12`: 8.03% (inactive). For `c1ccc(CCc2ccccn2)cc1`, the inhibition was 12.1% (inactive). Next, `O=C(/C=C/c1ccc(Cl)c([N+](=O)[O-])c1)c1cccnc1`: 104% (active); `CN(CCc1ccccc1)C(=O)c1cccc(NC(=O)Cc2cccc(NC(=O)C3CCCN(C(=O)C4CCC4)C3)c2)c1` (stereo unspecified): 10.6% (inactive). With `O=C(NN=Cc1ccc([N+](=O)[O-])cc1)C1CC1`, the inhibition was -9.96% (inactive). Next, `C/C(=N\NC(=O)c1ccccc1F)c1ccccn1`: -13% (inactive); `O=C(Cc1nc2ccccc2[nH]c1=O)c1ccc(Cl)cc1`: -1.68% (inactive).

Turning to `O=C(NCc1ccc2c(c1)OCO2)c1c(-c2ccsc2)sc2ccccc12`, the inhibition was 20.1% (inactive). As for `CC1=CC(=NNS(=O)(=O)c2ccc([N+](=O)[O-])cc2)CC(C)(C)C1`, the figure is -10.2% (inactive). As for `CCCCN1CC(COc2ccccc2)Oc2cccc(F)c2S1(=O)=O` (stereo unspecified), the figure is -1.66% (inactive). As for `COc1cccc(/C=N/Nc2ncc(C(F)(F)F)cc2Cl)c1O`, the figure is 91.5% (active); as for `CCC(=O)/C(=C(/O)c1ccccc1)c1nc2ccccc2[nH]1`, -12.2% (inactive). For `CCOC(=O)C1CCCN(C(=O)CN(c2ccc(OC)cc2)S(=O)(=O)c2c(C)noc2C)C1` (stereo unspecified), the inhibition was 14.1% (inactive).

On to `O=C(Cc1ccccc1)n1nc(-c2ccccc2)nc1NCc1ccco1`, for which the inhibition was -9.78% (inactive). As for `O=[N+]([O-])c1ccc(C=NN=Cc2ccc([N+](=O)[O-])cc2)cc1`, the figure is -1.39% (inactive).
